MARV entry inh: blocks Marburg virus binding to or entry into cells | Marburg virus pseudotyped entry inhibition, cell reporter | Potency, µM (titrated, usually from 37.8 µM), inactives show at the highest dose activity change, negative = inhibition, hits mostly inhibitors | hit rate 1.8% among 300,000 | AID 540276; calls by dose curve; tested in HEK293 cells; also: potency is read from the fitted curve at half-maximal effect
Pf growth 48h: P. falciparum growth inhibition at 48 hours (one generation). hit rate 5.9% among 310,000. AID 504832. Potency, µM (highest dose often 28.7 µM), for the others: at the highest dose activity change, negative = inhibition, hits mostly inhibitors. P. falciparum luciferase growth in erythrocytes, 48 h; also: potency is read from the fitted curve at half-maximal effect
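First compound was added to culture medium, then infected red cells at 0.1% parasitemia and 2% hematocrit (final). After incubation at 37 C under 5% CO2, luciferase detection reagent was dispensed and light output recorded.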
Pf growth 96h: P. falciparum growth inhibition at 96 hours; AID 504834; hit rate 6.9% among 320,000; Potency, µM (doses to about 28.7 µM), for the others: at the highest dose activity change, negative = inhibition, hits mostly inhibitors; P. falciparum luciferase reporter growth, 96 h; also: potency is read from the fitted curve at half-maximal effect
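P. falciparum expressing integrated firefly luciferase, in erythrocytes at 2% hematocrit, 0.05% parasitemia, incubated with compounds 96 h at 37 C, 5% CO2. Growth inhibition read as loss of luminescence; two-generation exposure targets delayed-death apicoplast inhibitors.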
HCV inhibitor: inhibitors of hepatitis C virus infection; Huh7.5.1 HCVcc-Cre infection, luciferase reporter, 44 h; Potency, µM (series often up to 41.8 µM), without a hit: at the highest dose activity change, negative = inhibition, hits mostly inhibitors; hit rate 3.4% among 340,000; also: potency is read from the fitted curve at half-maximal effect
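Compounds are dispensed onto cells plated 4 h earlier at 1,000 per well, with HCVcc-Cre virus (about 0.5 moi) added next. Following 44 h of culture, luminescent signal is measured for 15 sec after 15 min with substrate at room temperature.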
LASV entry inh: inhibitors of Lassa virus binding or cell entry | hit rate 1.2% among 300,000 | AID 540256 | Lassa virus pseudotype entry inhibition, cell reporter | Potency, µM (highest dose often 37.9 µM), for inactives: top-dose activity change, negative = inhibition, actives largely listed as inhibitors; calls by dose curve; tested in HEK293 cells; also: potency is read from the fitted curve at half-maximal effect; nearly all actives have a fitted effect of over 50% in size
HCMV inh: human cytomegalovirus inhibition. HFF cells, HCMV-luciferase reporter, 72 h; stronger effect = lower value. activity change, negative = inhibition, % at 57.5 µM. hit rate 4.5% among 410,000; in the data active = activity change below about -60%; inconclusive = no clear call, values can overlap the other calls; inactive = above about -39%
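HFF cells seeded 16 h at 37C, treated with compounds, infected with luciferase-reporter HCMV at MOI 1 PFU/cell; luciferase read at 72 h post infection, normalized to buffer-only and Salinomycin controls.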
The depositor's hits bear a star; [ ] = another dose, or the depositor's remark. Sampled rows, rich in hits. Any-hit rate of the full collection: about 14%. Unless noted, calls follow the shape of the dose curve; as a rule, active = well fitted inhibition curve with a large enough effect; inconclusive = small, poorly fitted or top-dose-only effect, or another doubt; inactive = no such curve, though single readings can be large or run the other way. % is scaled to controls: 0 for no effect and ±100 for the full control effect.

Results for CC(C)c1ccc(N(CC(=O)NCCc2ccccc2)C(=O)c2csnn2)cc1 ?
MARV entry inh: inconclusive; Pf growth 48h: -10.6%; Pf growth 96h: 6.3%; HCV inhibitor: inconclusive; LASV entry inh: inconclusive; HCMV inh: -8.8

Results for O=C(O)c1ccc(Cl)c(N2C(=O)Nc3ccccc3N2O)c1 ?
Pf growth 48h: 67.8%; Pf growth 96h: 21.8%; HCV inhibitor: -4.7%; HCMV inh: -61.0*

What do the screens show for `CC1CCCN(c2cccc3c2S(=O)(=O)N(Cc2cccc(Cl)c2)[C@@H](C)[C@H](c2ccccc2)O3)C1` (stereo not given in full)?
HCMV inh: -9.8

What do the screens show for `O=C1COc2ccccc2N1Cc1c(F)cccc1Cl`?
Pf growth 48h: -14.8%[0.00184 µM]; Pf growth 96h: 9.8%; HCV inhibitor: -11.7%; HCMV inh: -63.2*

What do the screens show for `Cc1onc(-c2ccccc2[N+](=O)[O-])c1-c1ccccc1[N+](=O)[O-]`?
HCMV inh: -8.3

How did CCOC(=O)c1c(NC(=O)COc2ccccc2F)sc2c1CC(C)(C)NC2(C)C do in these assays?
MARV entry inh: inconclusive; Pf growth 48h: 11.7µM*; Pf growth 96h: inconclusive; HCV inhibitor: inconclusive; LASV entry inh: -1.3%; HCMV inh: -12.7

What do the screens show for `Cc1ccccc1S(=O)(=O)Cc1ccc(C(=O)NCc2ccccc2)o1`?
MARV entry inh: -21.1%[46.1 µM]; Pf growth 48h: 7.4%; Pf growth 96h: inconclusive; HCV inhibitor: 12.1%; LASV entry inh: inconclusive; HCMV inh: -14.2

How did CC(C)CCNC(=O)C12CN(Cc3ccccc3)CC1C(c1cccc([N+](=O)[O-])c1)=NO2 (stereo not given) do in these assays?
MARV entry inh: 5.0%; Pf growth 48h: inconclusive; Pf growth 96h: inconclusive; HCV inhibitor: 34.9%; HCMV inh: 34.3

What do the screens show for `Cc1ccccc1C(=O)NCCn1cc(SCC(=O)NCC2CCCO2)c2ccccc21` (stereo not given)?
MARV entry inh: -1.9%; Pf growth 48h: inconclusive; Pf growth 96h: 6.4%; HCV inhibitor: inconclusive; LASV entry inh: 0.6%; HCMV inh: -8.5

Results for Cc1cc(Br)ccc1NC(=O)C1CCN(S(=O)(=O)c2cccc3nsnc23)CC1 ?
MARV entry inh: inconclusive; LASV entry inh: -1.4%[46.1 µM]; HCMV inh: 2.0

What do the screens show for `COc1ccc(C(=O)NC(=O)CSc2n[nH]c(N)n2)cc1`?
MARV entry inh: 27.1%[46.1 µM]; HCV inhibitor: 6.1%; LASV entry inh: -1.4%[46.1 µM]; HCMV inh: 30.1

How did CCOc1ccc2[nH]c(=O)c(C(c3nnnn3CC3CCCO3)N3CCc4ccccc4C3)cc2c1 (stereo not given) do in these assays?
MARV entry inh: -45.3%; Pf growth 48h: 10.4µM*; Pf growth 96h: -14.2%; HCV inhibitor: -13.9%; LASV entry inh: -2.8%; HCMV inh: -15.9

What do the screens show for `CC1CCN(C(C(=O)NC2CCCCC2)c2cc3c(cc2[N+](=O)[O-])OCO3)CC1` (stereo not given)?
MARV entry inh: 7.3%; Pf growth 48h: 9.28µM*; Pf growth 96h: 51.4%; HCV inhibitor: 8.8%; LASV entry inh: 3.4%; HCMV inh: 53.5

Results for O=C(Nc1ccc2nc(SCC(=O)N3CCc4ccccc43)sc2c1)c1ccc(F)cc1 ?
MARV entry inh: 2.3%[46.1 µM]; LASV entry inh: -1.5%[46.1 µM]; HCMV inh: -62.5*

How did CN(C)S(=O)(=O)c1ccc(C(=O)Oc2cc(=O)[nH]c3ccccc23)cc1 do in these assays?
MARV entry inh: 23.5%; Pf growth 48h: 11.5%; Pf growth 96h: 8.28µM*; HCV inhibitor: 8.4%; LASV entry inh: -3.3%; HCMV inh: 34.2

How did Cc1ncsc1CCC(=O)N1CCCC(Nc2ccc(F)c(F)c2)C1 (stereo not given) do in these assays?
MARV entry inh: -9.3%; Pf growth 48h: -0.2%; Pf growth 96h: 11.7µM*; HCV inhibitor: 15.0%; LASV entry inh: 0.3%; HCMV inh: -22.6

How did Cc1cc(C)c(C(O)c2ncc(-c3ccccc3F)[nH]2)c(C)c1 (stereo not given) do in these assays?
HCMV inh: 22.8

How did Cc1cc(C)c2nc(-c3ccccn3)cc(C(=O)NCCc3ccc(S(N)(=O)=O)cc3)c2c1 do in these assays?
MARV entry inh: -15.5%[46.1 µM]; Pf growth 48h: 3.1%; Pf growth 96h: -20.7%; HCV inhibitor: -22.9%; LASV entry inh: -1.0%[46.1 µM]; HCMV inh: 3.0

What do the screens show for `C=C1C(=O)[C@@]23[C@H](O)C[C@@H]4C(C)(C)CC[C@H](O)[C@@]4(C)[C@@H]2CC[C@@H]1[C@H]3O`?
MARV entry inh: inconclusive; Pf growth 48h: 14.7µM*; Pf growth 96h: inconclusive; HCV inhibitor: inconclusive; LASV entry inh: 10.3µM*; HCMV inh: -97.0*

Results for CC(C)NC(=S)N/N=C/c1cccs1 ?
MARV entry inh: 5.6%; Pf growth 96h: 3.29µM*; HCV inhibitor: -3.5%; LASV entry inh: 6.5%; HCMV inh: -29.5

Results for COC(=O)[C@]1(Cc2ccccc2)N[C@H](c2ccc(-c3ccc4c(c3)OCO4)cc2)[C@@H]2C(=O)N(C)C(=O)[C@@H]21 ?
Pf growth 48h: inconclusive; Pf growth 96h: inconclusive; HCV inhibitor: -2.0%; HCMV inh: -2.0

Results for COc1cccc(CC(=O)Nc2ccc(S(=O)(=O)N3CCCCC3)cc2)c1 ?
MARV entry inh: 10µM*; HCV inhibitor: inconclusive; LASV entry inh: inconclusive; HCMV inh: -6.2

What do the screens show for `O=C(CSc1ncn[nH]1)NCCc1ccccc1`?
MARV entry inh: 13.5%; Pf growth 96h: -0.9%; HCV inhibitor: 5.1%; LASV entry inh: -4.0%; HCMV inh: 7.2

How did CCN(CC)C(=O)CC(c1cc(OC)c(OC)c(OC)c1)c1c(OC)cc(OC)c2ccc(=O)oc12 (stereo not given) do in these assays?
Pf growth 48h: 11.7µM*; Pf growth 96h: 11.7µM*; HCV inhibitor: 3.5%; HCMV inh: 80.4

What do the screens show for `CCc1cccc(NC(=O)c2ccc3c(=O)n4nc(Nc5ccccc5OC)sc4nc3c2)c1`?
LASV entry inh: inconclusive; HCMV inh: -88.0*

Results for CC(C)c1ccc(/C=C/C(=O)Nc2nc3ccc([N+](=O)[O-])cc3s2)cc1 ?
MARV entry inh: 3.3%; Pf growth 48h: inconclusive; Pf growth 96h: 2.33µM*; HCV inhibitor: 16.0%; LASV entry inh: 5.5%; HCMV inh: inconclusive

How did Nc1nc(Nc2ccccc2F)sc1C(=O)c1ccc(Cl)cc1 do in these assays?
MARV entry inh: inconclusive; LASV entry inh: -11.2%[46.1 µM]; HCMV inh: 91.4

What do the screens show for `Cc1cccc(-c2nc3c(c(SCC(=O)N4CCOCC4)n2)COC(C)(C)C3)c1`?
Pf growth 48h: inconclusive; Pf growth 96h: 11.7µM*; HCV inhibitor: -23.9%; HCMV inh: 0.0

What do the screens show for `COC(=O)NNC(=S)NCc1ccccc1`?
MARV entry inh: -8.9%; Pf growth 48h: 16.0%; Pf growth 96h: 25.3%; HCV inhibitor: 16.7%; LASV entry inh: -0.9%; HCMV inh: inconclusive

Results for CCC[C@@H]1Cc2c(sc3nc(SC)nc(N)c23)CO1 ?
MARV entry inh: 0.5%[46.1 µM]

Source: PubChem BioAssay
